Results filed as inconclusive are left out. Calls of active or inactive are those of the source. Rule for the calls: active = hit-call score of the fitted dose curve at least 0.9, where 1 is the maximum; inconclusive = response in the unintended direction; inactive = score below 0.9.

For 15 compounds, outcome and AC50 results are on record in PubChem BioAssay (EPA / NIEHS).

Caspase-1 (Homo sapiens), sequence (P29466 whole entry, looked up): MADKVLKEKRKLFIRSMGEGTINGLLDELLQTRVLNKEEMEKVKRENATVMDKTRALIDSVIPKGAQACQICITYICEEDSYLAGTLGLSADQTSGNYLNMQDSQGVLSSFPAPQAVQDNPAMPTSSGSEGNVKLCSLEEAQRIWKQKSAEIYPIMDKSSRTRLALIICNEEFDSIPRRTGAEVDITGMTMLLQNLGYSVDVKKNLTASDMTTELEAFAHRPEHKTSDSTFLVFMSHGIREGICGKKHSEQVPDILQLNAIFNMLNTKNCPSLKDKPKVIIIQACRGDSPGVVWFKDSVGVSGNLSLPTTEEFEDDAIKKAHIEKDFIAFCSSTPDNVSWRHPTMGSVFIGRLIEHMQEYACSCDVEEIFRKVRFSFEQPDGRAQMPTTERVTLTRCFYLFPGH

This assay addresses Caspase-1 (Homo sapiens) (UniProt P29466). The assay can be described thus: NVS_ENZ_hCASP1: NovaScreen (NVS) Enzymatic Assay for human Caspase 1 (CASP1) (AID 2283132). The procedure: NVS_ENZ_hCASP1 is a biochemical, single-readout assay that uses extracted gene-proteins from E. coli in a cell-free assay. Measurements were taken 1 hour after chemical dosing in a 96-well plate.NVS_ENZ_hCASP1 is one of one assay component(s) measured or calculated from the NVS_ENZ_hCASP1 assay. It is designed to make measurements of enzyme activity, a form of enzyme reporter, as detected with fluorescence intensity signals by Fluorescence technology.Data from the assay component NVS_ENZ_hCASP1 was analyzed into 1 assay endpoint. This assay endpoint, NVS_ENZ_hCASP1, was analyzed in the positive analysis fitting direction relative to DMSO as the negative control and baseline of activity. Using a type of enzyme reporter, loss-of-signal activity can be used to understand changes in the enzymatic activity as they relate to the gene CASP1. Furthermore, this assay endpoint can be referred to as a primary readout, because this assay has produced multiple assay endpoints where this one serves a enzymatic activity function. To generalize the intended target to other relatable targets, this assay endpoint is annotated to the protease intended target family, where the subfamily is cysteine protease.
Binding assays used specific radioligands (tritiated, iodinated) with non-radioactive competitive displacement ligands in agonist or antagonist protocols (as indicated) and various reference compounds and inhibitors to titrate specific binding to receptors and transporters. Most enzyme assays (CYPs, kinases, phosphatases, proteases, HDACs) used recombinant protein and specific substrates (fluorescence mostly, some colorimetric and radioactive) and inhibitors, followed by a biochemical separation of substrate and product. All assays for the biochemical HTS were initially run in duplicate at a single concentration (10 uM for CYP450 assays and 25 uM for all others). Assay-chemical combinations meeting a pre-defined threshold (e.g., 30% inhibition and other criteria defined below) were then run in singleton concentration-response format with maximum concentration of 20 uM for CYPs and 50 uM for all others. Each assay was run with positive and negative controls, and concurrent controls on every plate. The follow-up (secondary) screen tested active chemical-pairs in concentration series, as well as a few additional assays not tested in the primary screen, some selected negative inactives, and several cases re-run in the concentration series for confirmatory purposes.
On to `CN(C)c1ccc(C(=C2C=CC(=[N+](C)C)C=C2)c2ccc(N(C)C)cc2)cc1`, for which the call was inactive. Turning to `COc1cc(-c2nc(NC(=O)c3cc4cc(C)cc(C)c4n3CC(=O)O)sc2CCC2CCCCC2)c(OC)cc1Cl`, the half-maximal activity concentration (AC50) is 29.1 µM (active). Same read-out and setting: the same measure for `Oc1cc2ccccc2c2ccccc12`: 12.1 µM (active).

For `Nc1ccc2c(c1)C(=O)c1ccccc1C2=O`, the compound was classed as inactive.

As for `CCc1cc(SCc2sc(-c3ccc(C(F)(F)F)cc3)nc2CN2CCN(c3ccc(OC)cc3)CC2)ccc1OCC(=O)O`, the half-maximal activity concentration (AC50) was 46.1 µM (active). Consider `O=C(OC[C@H]1O[C@@H](OC(=O)c2cc(O)c(O)c(OC(=O)c3cc(O)c(O)c(O)c3)c2)[C@H](OC(=O)c2cc(O)c(O)c(OC(=O)c3cc(O)c(O)c(O)c3)c2)[C@@H](OC(=O)c2cc(O)c(O)c(OC(=O)c3cc(O)c(O)c(O)c3)c2)[C@@H]1OC(=O)c1cc(O)c(O)c(OC(=O)c2cc(O)c(O)c(O)c2)c1)c1cc(O)c(O)c(OC(=O)c2cc(O)c(O)c(O)c2)c1`, for which the concentration at half-maximal activity (AC50) is 1.14 µM (active). `S=C([S-])NCCNC(=S)[S-].[Mn+2]`: the call was inactive.

As to `CCC(O)=C1C(=O)CC(C(=O)O)CC1=O` (stereo not given), the outcome was inactive. In the case of `COc1cc(S(=O)(=O)O)c(C)cc1N=Nc1c(O)ccc2cc(S(=O)(=O)O)ccc12`, the concentration at half-maximal activity (AC50) was 25 µM (active). Turning to `S=C(S)NCCNC(=S)S.[Mn+2].[S-]C([S-])=NCCN=C([S-])[S-].[Zn+2]`, the compound was called inactive. The same measure, in the same setting: next, `OC[C@H]1O[C@@](CO)(O[C@H]2O[C@H](CO)[C@@H](O)[C@H](O)[C@H]2O)[C@@H](O)[C@@H]1O`: “inactive”. Regarding `O=C1c2c(O)cccc2Cc2cccc(O)c21`, the AC50 is 5.01 µM (active). On to `CCCCCCC(C)OC(=O)COc1nc(F)c(Cl)c(N)c1Cl` (stereo not given), for which the result was inactive. Turning to `CCOc1cccc(-n2cc(C(=O)N3CCN(c4cc(C(=O)O)c5ccccc5c4)CC3)nc2-c2ccc(C)cc2)c1`, the compound was classed as inactive.

`O=S(=O)(O)c1ccc(N=Nc2c(O)ccc3cc(S(=O)(=O)O)ccc23)cc1`: the AC50 was 25 µM (active).
